For assay [1], the target named is CCAAT/enhancer-binding protein beta (Homo sapiens) (UniProt P17676). As to the kind of experiment: ATG_C_EBP_CIS: Attagene CIS-FACTORIAL HepG2 Assay for human CCAAT/Enhancer Binding Protein (C/EBP) beta (AID 2282927). The following applies: HepG2 Attagene cis-factorial transcription factor reporter; actives raise or lower the signal. The procedure, abridged: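 Following a 24 h incubation with test chemical, transfected HepG2 cells yielded RNA whose reporter transcripts were quantified by RT-PCR and fluorescent capillary electrophoresis, with DMSO serving as baseline for bidirectional fitting.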

Assay [2] can be described thus: ATG_DR4_LXR_CIS: Attagene CIS-FACTORIAL HepG2 Assay for human Liver X Receptor (LXR), DR4 submotif (AID 2282929). The settings on record: HepG2 Attagene DR4 cis-reporter, mRNA transcription; actives raise or lower the signal. The gist of the method:
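After transient transfection with multiplexed cis-promoter reporter units, HepG2 cells received test chemicals for 24 h. Reporter mRNA induction, detected by fluorescence after RT-PCR and capillary electrophoresis, was scored relative to DMSO.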

Assay [3] in a line: ATG_AP_2_CIS: Attagene CIS-FACTORIAL HepG2 Assay for human Activator Protein 2 (AP-2) (AID 2282932). The following applies: HepG2 AP-2 cis-reporter, Attagene transcription factor profiling; actives raise or lower the signal. The procedure, abridged: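 Bidirectional curve fitting against DMSO was applied to reporter mRNA signals from HepG2 cells 24 h after dosing. Cis-promoter reporter units, transiently transfected, were read by RT-PCR plus capillary electrophoresis.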

For assay [4], the target named is Transcription factor E2F1 (Homo sapiens) (UniProt Q01094). As to the kind of experiment: ATG_E2F_CIS: Attagene CIS-FACTORIAL HepG2 Assay for human E2F Transcription Factor 1 (AID 2282935). The following applies: HepG2 Attagene cis-reporter, E2F reporter RNA transcripts; actives raise or lower the signal. The procedure, abridged: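 Multiplexed cis-reporter assay: HepG2, transient transfection, 24 h dosing, mRNA quantitation by labeled RT-PCR and CE.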

Assay [5] can be described thus: ATG_E_Box_CIS: Attagene CIS-FACTORIAL HepG2 Assay for human Enhancer Box (E-box) (AID 2282936). The following applies: HepG2 E-box cis-reporter transcription, actives raise or lower the signal. The gist of the method: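 Multiplexed CIS reporter system in transiently transfected HepG2 cells measures native transcription factor activity. Reporter RNA after 24 h exposure is profiled by RT-PCR-capillary electrophoresis.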

The nature of assay [6]: ATG_M_19_CIS: Attagene CIS-FACTORIAL HepG2 Assay for M19 Transcription Factor (Internal Marker) (AID 2282939). The following applies: HepG2 Attagene CIS-FACTORIAL M19 internal marker reporter; actives raise or lower the signal. The gist of the method: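 Signals come from fluorescence of labelled reporter-specific PCR fragments resolved by capillary electrophoresis, following 24 h treatment of HepG2 cells transfected with cis-promoter reporter units; activity was fitted in both directions relative to DMSO.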

The nature of assay [7]: ATG_GLI_CIS: Attagene CIS-FACTORIAL HepG2 Assay for human Zinc Finger Protein GLI1 (AID 2282945). The following applies: HepG2, Attagene cis-factorial reporter mRNA, GLI element; actives raise or lower the signal. The gist of the method:
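HepG2 cells transiently transfected with cis-promoter multiplexed reporter units report endogenous transcription factor activity. After 24 h chemical exposure, reporter mRNA was quantified by RT-PCR, 6-FAM labelling, HpaI digestion and capillary electrophoresis, with bidirectional fitting against DMSO.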

Assay [8] is described as follows: ATG_ISRE_CIS: Attagene CIS-FACTORIAL HepG2 Assay for human Interferon Regulatory Factor 1 (IRF1) binding to an Interferon-Stimulated Response Element (ISRE) (AID 2282948). The settings on record: HepG2 ISRE cis-reporter (Attagene), mRNA transcription readout; actives raise or lower the signal. The gist of the method: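 Transfected HepG2 (multiple reporter transcription units, cis elements) dosed 24 h. RNA → oligo(dT) RT → PCR → 6-FAM primer extension → HpaI → CE. DMSO = negative control/baseline.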

Assay [9] can be described thus: ATG_M_32_CIS: Attagene CIS-FACTORIAL HepG2 Assay for M32 Transcription Factor (Internal Marker) (AID 2282949).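 Further: background control marker of the multiplexed CIS panel rather than a real target.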 The following applies: HepG2 Attagene cis-factorial M32 reporter, mRNA; actives raise or lower the signal. The procedure, abridged:
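Fluorescent capillary electrophoresis peaks of HpaI-digested, FAM-labelled RT-PCR reporter products give the signal. Source: transiently transfected human liver HepG2 cells, 24 h after chemical dosing; bidirectional fitting against DMSO.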

Assay [10] in a line: ATG_PXRE_CIS: Attagene CIS-FACTORIAL HepG2 Assay for human Pregnane X Receptor Element (PXRE) (AID 2282957). The settings on record: HepG2 Attagene CIS-FACTORIAL PXRE reporter, mRNA; actives raise or lower the signal. The procedure, abridged:
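Cis-element reporter mRNA in human hepatoma HepG2 cells is measured 24 h post-dosing by RT-PCR, primer-extension labeling and capillary electrophoresis; gain or loss of signal is fitted relative to DMSO.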

Assay [11] in a line: ATG_Sox_CIS: Attagene CIS-FACTORIAL HepG2 Assay for human SRY-box transcription factor (SOX) (AID 2282960). The settings on record: HepG2 Attagene cis-factorial SOX reporter, mRNA; actives raise or lower the signal. The procedure, abridged: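 Using transiently transfected HepG2 cells, reporter transcription driven by cis elements was assessed 24 h after dosing. Signal was fluorescence of capillary-separated RT-PCR products, with DMSO defining baseline activity.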

Assay [12] addresses Transcription factor Sp1 (Homo sapiens) (UniProt P08047). As to the kind of experiment: ATG_Sp1_CIS: Attagene CIS-FACTORIAL HepG2 Assay for human Specificity Protein 1 (Sp1) (AID 2282961). The settings on record: HepG2 Sp1 cis-reporter transcription, actives raise or lower the signal. The procedure, abridged:
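After transient transfection of HepG2 cells with cis-promoter reporter units and 24 h chemical treatment, reporter transcripts were quantified by RT-PCR and capillary electrophoresis fluorescence. Gain- and loss-of-signal fitted against DMSO.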

Assay [13] concerns the target Signal transducer and activator of transcription 3 (Homo sapiens) (UniProt P40763). As to the kind of experiment: ATG_STAT3_CIS: Attagene CIS-FACTORIAL HepG2 Assay for human Signal Transducer and Activator of Transcription 3 (STAT3) (AID 2282963). The settings on record: HepG2, Attagene cis-factorial STAT3 reporter transcription; actives raise or lower the signal. The procedure, abridged: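 Transcript-level reporter assay. HepG2 transient MRTU transfection, 24 h exposure, fluorescence detection after RT-PCR and CE; DMSO baseline.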

Assay [14] can be described thus: ATG_TA_CIS: Attagene CIS-FACTORIAL HepG2 Assay for human TA Basal Promoter (AID 2282964). The following applies: HepG2 Attagene CIS-factorial TA basal promoter reporter; actives raise or lower the signal. The procedure, abridged:
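Fluorescence from labelled RT-PCR reporter fragments, separated by capillary electrophoresis, gives the signal. Cells: HepG2 transiently carrying multiple reporter units, 24 h chemical dosing. Gain or loss relative to DMSO.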

The nature of assay [15]: ATG_TCF_b_cat_CIS: Attagene CIS-FACTORIAL HepG2 Assay for human T-Cell-Factor with beta-catenin (TCF/b-cat) (AID 2282965). The settings on record: HepG2 TCF/beta-catenin cis-reporter transcription, actives raise or lower the signal. The gist of the method:
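Using capillary electrophoresis as the read-out, labelled reporter cDNA fragments from transiently transfected HepG2 were sized and quantified. Exposure lasted 24 hours; activity in either direction was referenced to DMSO.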

Assay [16] in a line: ATG_TAL_CIS: Attagene CIS-FACTORIAL HepG2 Assay for human TAL Basal Promoter (AID 2282966).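 Further: background control endpoint measuring basal TAL promoter reporter mRNA not a specific factor.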 The following applies: HepG2 Attagene cis-factorial TAL promoter reporter; actives raise or lower the signal. The procedure, abridged:
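In this cell-based multiplex, HepG2 liver cells bearing cis-promoter reporter constructs are dosed for 24 hours. Total RNA is reverse-transcribed and amplified, labelled fragments are sized by capillary electrophoresis, and signal changes are fitted bidirectionally versus DMSO.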

For assay [17], the target named is X-box-binding protein 1 (Homo sapiens) (UniProt P17861). As to the kind of experiment: ATG_Xbp1_CIS: Attagene CIS-FACTORIAL HepG2 Assay for human X-box Binding Protein 1 (XBP1) (AID 2282972). The settings on record: HepG2 XBP1 cis-element reporter, Attagene multiplex; actives raise or lower the signal. The gist of the method:
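HepG2, transient MRTU transfection (cis-promoter driven), 24 h compound exposure. Total RNA → oligo(dT) RT → PCR → 6-FAM labeling → HpaI cut → CE. Bidirectional fit vs DMSO.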

In assay [18] the target is Transcriptional activator Myb (Homo sapiens) (UniProt P10242). As to the kind of experiment: ATG_Myb_CIS: Attagene CIS-FACTORIAL HepG2 Assay for human Myeloblastosis (Myb) Proto-Oncogene Transcription Factor (AID 2282986). The settings on record: HepG2 Attagene CIS-FACTORIAL Myb reporter transcription; actives raise or lower the signal. The procedure, abridged: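 Multiplexed cis-reporter system in HepG2: transient transfection, 24 h treatment, mRNA readout by RT-PCR and capillary electrophoresis. Both increases and decreases are scored versus DMSO negative control.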

Assay [19] has as its target Myc proto-oncogene protein (Homo sapiens) (UniProt P01106). As to the kind of experiment: ATG_Myc_CIS: Attagene CIS-FACTORIAL HepG2 Assay for human Myelocytomatosis (Myc) Proto-Oncogene Transcription Factor (AID 2282990). The following applies: HepG2, Attagene cis-reporter transcription factor activity; actives raise or lower the signal. The procedure, abridged:
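Multiplexed cis-reporter transcription in HepG2 cells after 24 h chemical treatment. Reporter mRNA measured by RT-PCR and capillary electrophoresis fluorescence; activity fitted bidirectionally against DMSO control.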

A short description of assay [20]: ATG_Oct_MLP_CIS: Attagene CIS-FACTORIAL HepG2 Assay for human Octamer-Binding Transcription Factor (Oct) (AID 2282993). The settings on record: HepG2 Attagene cis-factorial Oct reporter, mRNA; actives raise or lower the signal. The gist of the method: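 HepG2, transient MRTU transfection, cis promoter elements; 24 h dosing; RT-PCR/CE fluorescence read-out of reporter mRNA; fit both directions vs DMSO.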

Results on three molecules are retold here after PubChem BioAssay (EPA / NIEHS).

SMILES strings stand for the structures. Activity calls are given as the source filed them. How the source made its calls: active means hit-call score of the fitted dose curve at least 0.9, where 1 is the maximum; inactive means score below 0.9.

Myc proto-oncogene protein (Homo sapiens), sequence (P01106 whole entry, looked up): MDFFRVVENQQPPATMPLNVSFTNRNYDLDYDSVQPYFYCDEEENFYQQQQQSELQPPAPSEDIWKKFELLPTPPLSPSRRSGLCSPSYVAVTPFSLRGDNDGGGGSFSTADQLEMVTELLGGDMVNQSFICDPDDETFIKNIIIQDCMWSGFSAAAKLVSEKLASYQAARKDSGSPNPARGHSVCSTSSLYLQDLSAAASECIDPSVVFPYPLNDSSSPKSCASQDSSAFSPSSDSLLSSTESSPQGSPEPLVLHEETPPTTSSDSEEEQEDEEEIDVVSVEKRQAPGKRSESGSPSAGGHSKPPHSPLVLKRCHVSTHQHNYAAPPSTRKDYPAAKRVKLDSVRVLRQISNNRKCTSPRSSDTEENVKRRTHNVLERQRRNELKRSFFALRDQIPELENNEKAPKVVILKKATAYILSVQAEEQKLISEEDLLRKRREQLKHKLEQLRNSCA
X-box-binding protein 1 (Homo sapiens), sequence (P17861 whole entry, looked up): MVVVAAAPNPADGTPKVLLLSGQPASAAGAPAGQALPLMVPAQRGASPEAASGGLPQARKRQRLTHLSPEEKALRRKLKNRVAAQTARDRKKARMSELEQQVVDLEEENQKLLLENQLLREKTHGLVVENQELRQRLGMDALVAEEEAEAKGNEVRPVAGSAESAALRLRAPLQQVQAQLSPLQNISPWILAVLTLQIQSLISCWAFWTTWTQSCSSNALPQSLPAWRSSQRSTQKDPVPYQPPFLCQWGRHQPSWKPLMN
Transcriptional activator Myb (Homo sapiens), sequence (P10242 whole entry, looked up): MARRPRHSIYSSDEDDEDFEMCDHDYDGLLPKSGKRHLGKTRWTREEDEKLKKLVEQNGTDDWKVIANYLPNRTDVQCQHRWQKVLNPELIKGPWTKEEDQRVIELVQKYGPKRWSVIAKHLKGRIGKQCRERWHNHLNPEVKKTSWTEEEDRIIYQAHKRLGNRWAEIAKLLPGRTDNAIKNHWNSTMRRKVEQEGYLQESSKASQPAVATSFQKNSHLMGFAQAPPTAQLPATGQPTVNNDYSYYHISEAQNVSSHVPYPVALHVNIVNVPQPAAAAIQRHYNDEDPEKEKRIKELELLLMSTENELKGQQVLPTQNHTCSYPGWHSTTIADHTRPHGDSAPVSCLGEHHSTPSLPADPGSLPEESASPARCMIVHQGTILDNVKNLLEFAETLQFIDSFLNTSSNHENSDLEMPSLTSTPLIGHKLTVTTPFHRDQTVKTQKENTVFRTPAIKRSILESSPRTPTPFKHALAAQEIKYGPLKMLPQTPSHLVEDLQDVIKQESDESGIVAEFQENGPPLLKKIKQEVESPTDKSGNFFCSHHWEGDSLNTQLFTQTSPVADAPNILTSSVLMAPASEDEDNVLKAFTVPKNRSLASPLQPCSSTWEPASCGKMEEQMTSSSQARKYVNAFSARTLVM
Transcription factor E2F1 (Homo sapiens), sequence (Q01094 whole entry, looked up): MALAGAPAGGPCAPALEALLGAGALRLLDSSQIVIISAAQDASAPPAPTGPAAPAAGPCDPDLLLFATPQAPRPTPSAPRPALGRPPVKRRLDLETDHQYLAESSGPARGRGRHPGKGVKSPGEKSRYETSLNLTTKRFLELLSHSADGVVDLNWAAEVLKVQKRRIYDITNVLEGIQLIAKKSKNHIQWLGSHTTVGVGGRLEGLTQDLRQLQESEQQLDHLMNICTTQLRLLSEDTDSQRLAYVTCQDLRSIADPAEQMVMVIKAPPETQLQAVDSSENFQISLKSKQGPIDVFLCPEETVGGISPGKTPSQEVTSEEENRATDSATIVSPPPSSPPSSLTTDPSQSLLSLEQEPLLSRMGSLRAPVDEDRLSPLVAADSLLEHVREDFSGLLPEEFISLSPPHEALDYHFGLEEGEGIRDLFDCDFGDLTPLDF
CCAAT/enhancer-binding protein beta (Homo sapiens), sequence (P17676 whole entry, looked up): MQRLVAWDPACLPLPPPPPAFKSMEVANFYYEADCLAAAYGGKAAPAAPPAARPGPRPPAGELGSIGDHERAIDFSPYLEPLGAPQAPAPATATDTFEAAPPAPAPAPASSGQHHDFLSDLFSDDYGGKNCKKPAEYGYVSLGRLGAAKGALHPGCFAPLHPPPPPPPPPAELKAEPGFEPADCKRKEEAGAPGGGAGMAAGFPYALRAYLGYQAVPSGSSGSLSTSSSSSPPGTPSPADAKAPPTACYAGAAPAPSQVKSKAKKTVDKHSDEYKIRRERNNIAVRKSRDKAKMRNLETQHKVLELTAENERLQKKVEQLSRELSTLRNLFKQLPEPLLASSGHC
Transcription factor Sp1 (Homo sapiens), sequence (P08047 whole entry, looked up): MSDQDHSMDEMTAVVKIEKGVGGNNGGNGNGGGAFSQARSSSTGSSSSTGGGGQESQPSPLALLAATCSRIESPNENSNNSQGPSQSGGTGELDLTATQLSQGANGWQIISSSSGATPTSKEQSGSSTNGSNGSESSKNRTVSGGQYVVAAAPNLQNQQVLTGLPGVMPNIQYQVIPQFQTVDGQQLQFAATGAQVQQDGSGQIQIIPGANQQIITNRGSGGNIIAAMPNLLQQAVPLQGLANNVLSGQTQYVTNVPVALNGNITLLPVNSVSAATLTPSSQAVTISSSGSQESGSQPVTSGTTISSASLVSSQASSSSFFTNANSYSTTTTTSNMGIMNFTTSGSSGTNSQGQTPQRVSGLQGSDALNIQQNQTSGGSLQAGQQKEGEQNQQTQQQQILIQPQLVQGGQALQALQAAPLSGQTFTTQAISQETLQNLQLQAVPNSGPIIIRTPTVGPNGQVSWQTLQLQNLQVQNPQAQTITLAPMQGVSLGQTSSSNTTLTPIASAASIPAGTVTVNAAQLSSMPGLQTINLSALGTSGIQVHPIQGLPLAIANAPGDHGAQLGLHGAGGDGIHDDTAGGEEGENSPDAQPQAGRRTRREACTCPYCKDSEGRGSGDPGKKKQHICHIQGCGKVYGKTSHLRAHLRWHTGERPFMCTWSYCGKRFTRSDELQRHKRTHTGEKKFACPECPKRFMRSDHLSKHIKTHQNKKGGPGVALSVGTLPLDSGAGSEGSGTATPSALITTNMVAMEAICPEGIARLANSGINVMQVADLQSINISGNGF
Signal transducer and activator of transcription 3 (Homo sapiens), sequence (P40763 whole entry, looked up): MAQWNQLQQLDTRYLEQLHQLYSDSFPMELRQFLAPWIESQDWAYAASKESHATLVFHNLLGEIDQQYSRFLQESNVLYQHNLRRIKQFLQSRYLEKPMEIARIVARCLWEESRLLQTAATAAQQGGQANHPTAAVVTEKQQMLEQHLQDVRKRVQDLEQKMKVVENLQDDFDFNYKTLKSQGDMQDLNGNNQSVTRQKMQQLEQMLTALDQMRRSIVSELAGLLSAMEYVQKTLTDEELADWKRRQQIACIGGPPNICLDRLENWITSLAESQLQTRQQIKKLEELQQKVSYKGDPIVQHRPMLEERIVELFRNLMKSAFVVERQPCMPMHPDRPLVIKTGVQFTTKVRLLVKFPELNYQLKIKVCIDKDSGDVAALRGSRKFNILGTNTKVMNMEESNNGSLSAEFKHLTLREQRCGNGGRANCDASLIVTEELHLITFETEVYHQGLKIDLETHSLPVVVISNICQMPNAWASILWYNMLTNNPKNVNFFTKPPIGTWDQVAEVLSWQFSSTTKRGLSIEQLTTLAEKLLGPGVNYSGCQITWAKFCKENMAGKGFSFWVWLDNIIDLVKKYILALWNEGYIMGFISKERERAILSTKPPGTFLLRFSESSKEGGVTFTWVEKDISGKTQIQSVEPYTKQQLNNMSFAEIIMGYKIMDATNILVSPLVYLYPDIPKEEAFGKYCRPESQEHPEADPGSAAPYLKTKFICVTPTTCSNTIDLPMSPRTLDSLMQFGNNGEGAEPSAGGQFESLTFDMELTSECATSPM

Regarding `O=[N+]([O-])c1cc([N+](=O)[O-])c2ccccc2c1`, the result in [1], in assay [2], in [3], in assay [4], in assay [6] and in assay [7] was inactive. Besides, the molecule was called inactive in assay [8], in assay [9], in assay [11], in assay [12], in assay [13] and in assay [14]. Besides, the molecule was classed as inactive in assay [15], in assay [16], in [17], in assay [18], in assay [19] and in [20]. Further, the AC50 was 10.5 µM (active) in [5] and 8.8 µM (active) in assay [10].

As for `CCCCCCCCCCCCCCCC[N+](C)(C)C`, the AC50 in assay [1] was 24.1 µM (active); in assay [4], 24.2 µM (active); in [5], 48.7 µM (active); in assay [8], 27.4 µM (active); in assay [9] it was 25.5 µM (active); in assay [10] it was 20.3 µM (active). For the same molecule, the AC50 is 100 µM (active) in [11]; 5.71 µM (active) in assay [15]; 138 µM (active) in assay [16]; 24.5 µM (active) in assay [18]; 26.8 µM (active) in assay [20]. The call in assay [2], in [3], in assay [6], in [7], in assay [12] and in assay [13] was inactive. The outcome in assay [14], in assay [17] and in assay [19] was inactive.

As for `ClC1=C(Cl)[C@]2(Cl)[C@@H]3[C@@H](Cl)[C@H](Cl)C[C@@H]3[C@@]1(Cl)C2(Cl)Cl`, the outcome in assay [1], in assay [2], in [3], in assay [4], in assay [5] and in assay [6] was inactive. In addition, the result in assay [7], in assay [8], in [9], in assay [10], in assay [11] and in assay [12] was inactive. Besides, the molecule was called inactive in [13], in assay [14], in [15], in assay [16], in assay [17] and in assay [18]. In addition, the result in assay [19] and in [20] was inactive.

For orientation: AC50 means the concentration at which the activity in the assay is half-maximal.
